About 83,000 compounds went through this panel and 20% of them were active in at least one assay; those are over-represented in the sample as a whole.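 Method: cells in 96-well plates; compound added at one concentration; 48 h incubation; percent growth measured; values under 10 scored active.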 Values without a mark were called inactive. Calls of active or inactive are those of the source.
Test system: OVCAR-5 ovarian
Experiment: NCI-60 one-dose screen, 48 h (100 = growth as untreated, 0 = no growth, -100 = all killed)
Conditions: 10 µM unless noted
Procedure: Growth inhibition of the OVCAR-5 human tumor cell line is measured as a screen for anti-cancer activity. Cells are grown in 96 well plates and exposed to the test compound for 48 hours. Compounds are tested at a single concentration, which is 10^-5 M for most compounds. The reported endpoint is percent growth (GI% or GIPRCNT), where numbers from 0 - 100% represent growth inhibition, and numbers from -100% - 0 represent cell death. For example, a value of 40 represents 60% growth inhibition. A value of 0 means no net growth occurred over the course of the experiment. A value of -40 indicates 40% of cells at the beginning of the experiment died by the end of the experiment. A value of -100 means all cells are dead at the end of the experiment.
NCI-60 Human Tumor Cell Lines Screen was performed using the standard one-dose NCI protocol, which is described in more detail at https://dtp.cancer.gov/discovery_development/nci-60/default.htm.
Compounds with GIPRCNT values below 10 were considered active. Activity score was based on GIPRCNT using the following formula: […]
Score is 0 for GIPRCNT values of 100 or above, 50 for GIPRCNT values of 0, and 100 for GIPRCNT values of -100.

| Structure (SMILES) | growth |
| --- | --- |
| COc1ccc2c3c([nH]c2c1)C(=O)c1nc(C)ccc1C3=O | 85% |
| N#Cc1c(-c2ccccc2)cc(-c2ccccc2)n(CCCCCC(=O)Nc2ccccc2N)c1=O | 66.4% |
| CCOC(=O)c1nc(Nc2ccc(NC(=O)Nc3ccc(F)cc3)cc2)c2ccccc2n1 | 108% |
| COc1ccc(/C=N/NC(=O)CCN2c3ccccc3Sc3ccccc32)cc1 | 86.3% |
| CC1=C(Nc2ccc(N3CCN(C)CC3)cc2)C(=O)c2cncnc2C1=O | 71.7% |
| CCCCCCCCCCCCCCCC(N)c1ccccc1 (stereo not given) | 79.7% |
| CCSc1nc(NC)c2cc(-c3ccc(C(F)(F)F)cc3)ccc2n1 | 104% |
| CCn1c(=S)[nH]c2c(=O)n(C)c(=O)n(C)c21 | 104% |
| CNC(=O)c1cc(Oc2ccc3nc(NC(C)=O)sc3c2)ccn1 | 103% |
| CCOC(=O)/C=C1\S/C(=N\Nc2cc(=O)[nH]c3ccc(Cl)cc23)N(c2ccccc2)C1=O | 111% |
| O=C1N[C@@H]2NC(=[N+]3CCOCC3)N[C@@H]2N1 | 97.9% |
| CN(C)C1CCN(Cc2ccc(NC(=O)c3cncc(C#Cc4cnc(N)c5ncccc45)c3)cc2C(F)(F)F)CC1 | 123% |
| Cc1ccc(-c2cc(-c3ccc(Cl)cc3)nc(NC(=O)c3cccnc3)n2)cc1 | 102% |
| O=C1/C(=C/c2cccs2)SC(=S)N1CCCN1CCOCC1 | 105% |
| COc1cccc(/C=C/C(=O)c2cc3c(N)c(C(=O)Nc4ccccc4)sc3nc2C)c1 | 46.1% |
| CCCC(O)Cn1ncc(C(=O)OCC)c1NC(=O)NCc1ccccc1F (stereo not given) | 108% |
| CC(C)(C)c1cc(-c2nc3ccc(N4CCN(S(C)(=O)=O)CC4)cc3[nH]2)cc(C(C)(C)C)c1O | 105% |
| CNC(=O)c1c(NC(=O)c2ccc(C(F)(F)F)cc2)sc2c1CCC(=O)C2 | -44.7% (active) |
| Cc1ccc(NC(=S)NNC(=S)NNc2ccccc2)cc1C | 105% |
| Oc1c(Cl)cc(Cl)c2ccc(Cn3cc(-c4cc(F)cc(F)c4)nn3)nc12 | 91% |

| Structure (SMILES) | growth |
| --- | --- |
| CCOC(=O)CNP(=O)(OC[C@@H](Cc1ccccc1)NC(=O)c1cc2ccccc2s1)Oc1ccccc1 (stereo not given in full) | 95.4% |
| O=C(CCCCCCN1CC(=O)N2[C@H](c3cc(Br)cs3)c3[nH]c4ccccc4c3C[C@H]2C1=O)NO | 38% |
| C=C(C)[C@@H]1CC[C@]2(C(=O)N3CCN(C)CC3)CC[C@]3(C)[C@H](CC[C@@H]4[C@@]5(C)CC(=C/c6ccncc6)/C(=N/O)C(C)(C)[C@@H]5CC[C@]43C)[C@@H]12 | 86.7% |
| CC(C)c1ccc(NC(=O)Nc2ccc(NC(=O)CCCC(=O)NOCc3ccccc3)cc2)cc1 | 89.2% |
| CC(=O)N(N=Nc1ccccc1)c1cccc2ccccc12 | 75.8% |
| O=c1oc2ccccc2cc1C1=NN=C(SCc2ccccc2)SC1 | 105% |
| COc1ccc2c(c1)c(-c1noc(C(=O)c3cn(C)c4ccc(Br)cc34)n1)cn2C | 107% |
| CCc1n(Cc2ccc3ccccc3c2)cc[n+]1Cc1ccc2ccccc2c1 | 8.92% (active) |
| CCOc1nc(-c2ccccc2)cc2c(O)c(C(=O)NN)[nH]c(=O)c12 | 106% |
| O=C(O)c1ccc(-n2cc(/C=N/Nc3ccc(F)cc3)c(-c3cc4ccccc4oc3=O)n2)cc1 | 82.4% |
| O=C1c2cccnc2C(=O)c2c1c(C(=O)NCCn1ccnc1)c1ccccn21 | 92.1% |
| COc1cc(/C=C\c2cc(/C=C\c3ccc(O)c(OC)c3)n(C(=O)COc3ccc(Cl)cc3Cl)n2)ccc1O | 56.7% |
| O=C(O)c1[nH]c(=O)[nH]c(=O)c1[N+](=O)[O-] | 126% |
| O=C(CCCCC1CCSS1)Nc1ncnc2n[nH]c(-c3ccc(Oc4ccccc4)cc3)c12 (stereo not given) | 101% |
| COC(=O)c1c2c(c(C)[n+]([O-])c1C)C(=O)C(NCc1ccc(Cl)cc1)=CC2=O | 97.3% |
| Nc1ncnc2c1N=C(c1ccc(Cl)cc1)CC(c1ccc3c(c1)OCO3)N2 (stereo not given) | 85.6% |
| COc1ccc(C(=O)Nc2ncc(Cc3cccc(Cl)c3)s2)cc1OC | 49.3% |
| Clc1ccc2c(c1)N(c1ncnc3ccc(-c4cnc5[nH]ncc5c4)cc13)CC2 | 20.3% |
| Cn1ccc2c3c(ccc21)CC3=O | 102% |
| C=CCn1cc(-c2nc3ccccc3s2)c2cc(-c3ccc4c5c(cccc35)C(=O)N(N)C4=O)ccc21 | 103% |
